Screening results (PubChem BioAssay)
Luc counter = Kinase-Glo luciferase inhibition (counter-screen). Q27757. Kinase-Glo luciferase, ATP luminescence, 8 min. Potency, µM (series often up to 38.3 µM), for the others: at the top dose activity change, negative = inhibition, actives largely listed as inhibitors. 0.28% of 200,000 active; further: nearly all actives have a fitted effect of over 60% in size
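Kinase-Glo luciferase light output from ATP and luciferin was measured with 10 uM ATP, within the enzyme's linear range. Buffer: 50 mM imidazole pH 7.2, 50 mM KCl, 7 mM MgCl2, 0.01% Tween 20, 0.05% BSA; luminescence read after 8 min at ambient temperature.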
RORg inh = ROR gamma (mouse) transcription inhibition; Drosophila S2 Gal4-RORgamma UAS-luciferase reporter, 20 h; Potency, µM (highest dose often 53.6 µM), without a hit: at the highest dose activity change, negative = inhibition, hits mostly inhibitors; 5.4% of 310,000 active; AID 2551; further: nearly all actives have a fitted effect of over 60% in size
Target sequence (P51450 whole entry, looked up, the tested form may be a part): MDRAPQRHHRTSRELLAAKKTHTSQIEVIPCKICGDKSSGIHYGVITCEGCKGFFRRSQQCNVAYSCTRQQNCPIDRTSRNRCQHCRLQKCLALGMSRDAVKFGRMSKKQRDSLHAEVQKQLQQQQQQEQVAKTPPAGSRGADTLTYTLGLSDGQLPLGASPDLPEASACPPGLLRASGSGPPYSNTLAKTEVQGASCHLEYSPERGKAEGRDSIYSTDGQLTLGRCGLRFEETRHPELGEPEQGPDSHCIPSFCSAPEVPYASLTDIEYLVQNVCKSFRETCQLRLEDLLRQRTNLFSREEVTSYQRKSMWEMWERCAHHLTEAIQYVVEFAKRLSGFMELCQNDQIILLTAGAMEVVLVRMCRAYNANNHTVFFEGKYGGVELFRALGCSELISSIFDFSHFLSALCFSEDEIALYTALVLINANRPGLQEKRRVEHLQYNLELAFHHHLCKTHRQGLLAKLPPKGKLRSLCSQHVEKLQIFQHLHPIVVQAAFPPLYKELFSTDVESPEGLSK
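ROR gamma transcriptional activity was tracked as Gal4-UAS luciferase output in stably transfected Drosophila Schneider cells, with compound added 1 hr before 700 uM copper sulfate induction and a 20 hr ambient-temperature incubation.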
Gal4-VP16 FLuc = counter-screen for ROR gamma inhibitors: Gal4-VP16 reporter | Potency, µM (titrated, usually from 53.6 µM), without a hit: at the top dose activity, negative = inhibition, actives largely listed as inhibitors | 3.5% of 310,000 active | Drosophila S2 Gal4-VP16 UAS-luciferase, luminescence, 20 h;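 further: Gal4-VP16 expression switched on by copper sulfate through the metallothionein promoter; nearly all actives have a fitted effect of over 50% in size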
Active calls of the source: *; ? = inconclusive; nt = no result given; [ ] = another dose, or the depositor's remark. In the library only some 6.2% were active in any assay of this set; here they are far more common. The call rests on the fitted dose curve; in most records, active means well fitted curve in the direction sought with a large enough effect; inconclusive means small, poorly fitted or top-dose-only effect, or another doubt; inactive means no such curve, though single readings can be large; an effect the other way counts as inactive or inconclusive. On the % scale 0 is the no-effect control and ±100 the full control effect; potency means the concentration at half of the fitted maximal effect.

SMILES	Luc counter	RORg inh	Gal4-VP16 FLuc
CCOC(=O)Cc1csc(NC(=O)COc2cc(C)cc(C)c2)n1	0%	28%	-1%
COc1cc(C(=O)O/N=C2\C=CC(=O)C(C)=C2)cc(OC)c1OC	-3%	5µM*	5.6µM*
CCN(CC)C(=O)C1=C(C)Nc2nnnn2C1c1cccnc1 (configuration not stated)	7%	9%	-7%
NC(=O)N[C@H]1NC(=O)NC1=O	-3%[17.1 µM]	-11%[2.98 µM]	-4%[17 µM]
O=C(CSc1nnc2scc(-c3ccccc3)n12)N1CCN(Cc2ccccc2)CC1	1%	8.9µM*	-8%
CCOc1ccc(/C=N/NC(=O)c2nnn(-c3nonc3N)c2-c2cccs2)cc1	nt	-33%	-6%
Cc1cc(C)c2nc(NNC(=O)c3ccc(S(=O)(=O)N4CC(C)CC(C)C4)cc3)sc2c1 (configuration not stated)	1%	2µM*	7.9µM*
CCCn1c(-c2ccc(F)cc2)nc2c(NCC(C)(C)CN(C)C)nc(C)nc21	-6%	-22%	-3%
NC(=S)N/N=C1\c2ccccc2-c2c(C(=O)O)cccc21	nt	2%	0%
O=C(/C=C\Nc1ccccn1)c1ccc(Cl)cc1	?	7.1µM*	10µM*
CC1CSc2ccccc2NC1=S (configuration not stated)	-3%	7.1µM*	7.9µM*
CCOC(=O)C(=O)Nc1nc(-c2ccccc2)c(-c2ccccc2)o1	-2%	20µM*	-16%
S=c1[nH]nc(COc2ccccc2)n1/N=C/c1ccc(Cl)cc1Cl	nt	7.1µM*	-21%
CSCC[C@H](NC(=O)[C@H](Cc1ccccc1)NC(=O)[C@H](Cc1cnc[nH]1)NC(=O)CNC(=O)[C@@H](NC(=O)[C@H](C)NC(=O)[C@H](Cc1c[nH]c2ccccc12)NC(=O)[C@H](CC(C)C)NC(=O)[C@H](CC(N)=O)NC(=O)CN)[C@@H](C)O)C(N)=O	nt	11%	0%
COc1ccc(-n2nc(C(=O)Nc3nc4ccc(OC)cc4s3)c3ccccc3c2=O)cc1	1%	-26%	-5%
Cc1ccc(CCNC(=O)C2CCN(S(=O)(=O)c3ccc4nc5c(c(C(=O)O)c4c3)CCCC5)CC2)cc1	nt	21%	2%
CC(=O)C1=C(C)NC(SCC(=O)c2ccc(Cl)cc2)=C(C#N)C1CC(C)C (configuration not stated)	-4%	11µM*	?
C[n+]1nc(Nc2cccc(F)c2)sc1-c1ccc(C(=O)O)cc1	nt	0%	0%
C[C@H](CCC(=O)O)[C@H]1CC[C@@H]2[C@H]3[C@@H](C[C@@H](O)[C@]21C)[C@]1(C)CC[C@H](O)C[C@@H]1C[C@@H]3O	2%[7.66 µM]	-6%[10 µM]	-3%
CCOc1ccccc1C(=O)N/N=C/c1coc2ccc(C)cc2c1=O	nt	-45%	-7%
COc1cccc(CS(=O)(=O)c2nnnn2-c2ccccc2)c1	0%	7.1µM*	-28%
CCOC(=O)/C(N=Nc1sc(C(=O)OC)c(C)c1C(=O)OCC)=C(\O)CCl	0%	?	-4%
Cc1ccc(N=C2NC(=O)/C(=C/c3cccn3C)S2)c(C)c1	nt	10µM*	-19%
O=S(=O)(CC(CN1CCCCC1)N1CCCCC1)c1ccc2ccccc2c1 (configuration not stated)	-2%	13µM*	?
Cc1ccc(C)c(NC(=S)N(Cc2ccco2)C(C)c2cccs2)c1 (configuration not stated)	-3%	2.5µM*	5µM*
SMILES	Luc counter	RORg inh	Gal4-VP16 FLuc
CCc1ccc(-c2nc(CSCC(=O)N3CCN(c4ccccn4)CC3)c(C)o2)cc1	-4%	?	13µM*
COc1cc(NC(=O)c2nccnc2C(=O)O)cc(OC)c1	-1%	-4%	-1%
O=c1c(CCc2ccccc2)nc2cnc(N3CCOCC3)nc2n1C[C@H]1CCCO1	-1%	27%	-14%
CSc1nsc(SCC(=O)N2CCCCC2)n1	5%	24%	-1%[10 µM]
O=C(N/N=C/c1ccc([N+](=O)[O-])cc1)c1cccnc1	nt	?	2%
CCOC(=O)CN1C(=O)N[C@@H](c2ccccc2)[C@H](C(=O)OC)[C@H]1C	-6%[7.66 µM]	nt	nt
O=C(N/N=C/c1ccccc1)c1ccc(-c2ccccc2)cc1	nt	11%	4%
FC(F)(F)c1ccccc1NC(=S)N1CCCC1	nt	-22%	9%
CCOC(=O)/C=C1\Nc2ccccc2OC1=O	0%	-38%	12%
CCN(CC)c1ccc(/C=N/NC(=O)c2ccco2)cc1	-15%	14µM*	?
COc1cc(OC)cc(C(=O)NC(=S)N(Cc2ccccc2)C(C)C)c1	nt	0.5µM*	0.89µM*
Cn1c2c(c(=O)n(C)c1=O)[C@@]1(C(=O)Nc3ccccc31)C(C#N)=C(N)O2	nt	20µM*	?
CC(=O)SC1CC(=O)N(c2ccc(C(C)(C)C)cc2)C1=O (configuration not stated)	nt	7.1µM*	?
CCC(=O)CC	nt	-4%	-2%
Cc1cc(C(=O)Nc2nc(-c3ccccn3)cs2)ccc1[N+](=O)[O-]	-4%	1.1µM*	2.8µM*
CCCN=Cc1c(CCC)[nH]n(-c2nc3ccccc3s2)c1=O	-5%	2.8µM*	?
CN(C)CCCNCCCN	nt	-3%	-6%
c1ccc(CSc2nc3ncncc3[nH]2)cc1	nt	-2%	-3%
COc1ccc(-c2noc(N3CCC(C(=O)Nc4cc(OC)c(OC)c(OC)c4)CC3)n2)cc1	nt	0%	-4%
Cc1ccccc1NC(=O)c1nc[nH]c1C(=O)NCc1ccccc1	0%	2.8µM*	5µM*
CCOC(=O)C(Cc1ccccc1)NC(=O)CCc1c(C)nc2ncnn2c1C (configuration not stated)	-2%	8%	-1%
CCOc1ccc(/C=N/Nc2ccccc2)cc1	nt	25%	-10%
CCOC(=O)C1(Cc2cccc(OC)c2)CCN(Cc2ccccc2)CC1	nt	-1%	-1%
COc1ccc(S(=O)(=O)N2CCCC(C(=O)NCc3ccncc3)C2)cc1 (configuration not stated)	1%	13%	0%
CC(=O)c1ccc(NC2=C(N3CCOCC3)C(=O)c3ccccc3C2=O)cc1	-22%	-42%	17%
SMILES	Luc counter	RORg inh	Gal4-VP16 FLuc
Cc1cccc(-n2cc(CN3CCCN(C=O)CC3)c(-c3cccc(F)c3)n2)c1	-2%	14%	27%
Cc1cccc(N2CCC(N=CN(C)C)=N2)c1	-5%	-22%	3%
O=C(Nc1nc(-c2ccccn2)cs1)c1ccc2c(c1)OCCO2	nt	3.2µM*	10µM*
CC(C)CNS(=O)(=O)c1ccc(S(=O)(=O)N2CCN(CCC#N)CC2)cc1	4%	-38%	-16%
Cc1cc(C)nc(-n2ncc3c2CC(c2cccc(Cl)c2)CC3=O)n1 (configuration not stated)	-1%	-2%	-2%
C=CCNC(=S)N1CCN(c2cccc(C(F)(F)F)c2)CC1	3%	-36%	?
CC(OC(=O)c1ccc2ncsc2c1)C(=O)N1CCCC1 (configuration not stated)	-1%	11%	6%
CC(C)C(C)(C#N)NC(=O)CSc1nc2scc(-c3ccco3)c2c(=O)n1-c1ccccc1 (configuration not stated)	-4%	12%	6%
COc1ccc2nc(N/C(N)=N/C(=S)Nc3ccc(C)c(C)c3)nc(C)c2c1	2%	0.79µM*	?
O=C(O)CCCCCN1C(=O)/C(=C/c2ccncc2)SC1=S	-1%	11µM*	10µM*
O=C(O)C[C@@H](C(=O)O)C1c2ccccc2-c2ccccc21	-3%[7.66 µM]	nt	nt
COc1cc2[nH]c(=O)n(Cc3ccccc3Cl)c(=O)c2cc1OC	-3%	1%	0%
COc1ccc(C2=NN(C3=NN=C(N)Cc4ncnn43)C(O)(C(F)(F)F)C2)cc1 (configuration not stated)	1%	8.9µM*	11µM*
